Our source for the activity remaining and remaining activity values is PubChem BioAssay.

For experiment [1], the system named is Aerobactin synthetase IucA (Klebsiella pneumoniae hvKP1). The experiment can be described thus: IucA enzyme inhibition, primary screen, biochemical, Spectrum library (AID 1346200).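 Note: 100% = wells without compound and 0% = wells lacking enzyme.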 As to conditions: malachite green pyrophosphate, A620, at 8 µM, active compounds read low.
Experiment [2] has as its system Aerobactin synthetase IucA (Klebsiella pneumoniae, hypervirulent). The experiment can be described thus: biochemical IucA inhibition screen of LOPAC library by absorbance (AID 1346212).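 Note: 100% = no compound wells and 0% = no enzyme wells.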 As to conditions: IucA enzyme assay, absorbance (OD) readout; active compounds read low;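 tested at 8 µM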.

Where “and” joins values, the source holds several entries; their conditions need not be identical. Identical values can stand only once. Values without a mark were called inactive. Calls of active or inactive are those of the source. The rule behind the calls is not given here.

Regarding `NC(=O)N1c2ccccc2C=Cc2ccccc21`, the activity remaining in experiment [1] is 114%. The remaining activity (in general, the signal under treatment as a percentage of the control signal) in experiment [2] is 102%.
On to `CC1=C(/C=C/C(C)=C/C=C/C(C)=C/C(=O)O)C(C)(C)CCC1`, for which, in experiment [1], the activity remaining is 109%. The remaining activity in experiment [2] is 92%.
In the same order, the values of `CC(C)[N+](C)(CCOC(=O)C1c2ccccc2Oc2ccccc21)C(C)C` are 105% and 92.2%.
In the same order, the values of `NC(=NCc1ccccc1)NC(=O)c1nc(Cl)c(N)nc1N` are 78.3% and 94.8%.
As to `CCCCS(=N)(=O)CCC(N)C(=O)O` (stereo not given), in experiment [1], the activity remaining is 102%. Besides, the remaining activity in experiment [2] is 84.7%.
The like results for `O=C(c1ccc(F)cc1)C1CCN(CCn2c(=O)[nH]c3ccccc3c2=O)CC1` were, in that order, 120% and 73.1%.
On to `CC(COc1ccccc1)N(CCCl)Cc1ccccc1` (stereo not given), for which the activity remaining in experiment [1] was 107%. Moreover, the remaining activity in experiment [2] is 109%.
In the same order, the values of `CN(C)CCOC(c1ccccc1)c1ccccc1` are 105% and 100%.
As for `Nc1c2c(nc3ccccc13)CCCC2`, the activity remaining in experiment [1] was 118%. Also, the remaining activity in experiment [2] is 119%.
The like results for `CCCN(CCC)C(=O)C(CCC(=O)O)NC(=O)c1ccccc1` (stereo not given) were, in that order, 115% and 99.4%.
Take `C[N+]1(CCCCC[N+]2(C)CCCC2)CCCC1`: in experiment [1], the activity remaining was 89.1%. Further, the remaining activity in experiment [2] was 119%.
In the same order, the values of `CC12CC3CC(C)(C1)CC(N)(C3)C2` are 108% and 92.7%.
For `CC(C)NCC(O)c1cc(O)cc(O)c1` (stereo not given), in experiment [1], the activity remaining is 126%. For the same molecule, the remaining activity in experiment [2] is 118%.
Regarding `Nc1nc(N)c2nc(-c3ccccc3)c(N)nc2n1`, in experiment [1], the activity remaining is 114%. Further, in experiment [2], the remaining activity is 93.9%.
The like results for `CC(=O)OC(C)C[N+](C)(C)C` (stereo not given) were, in that order, 80.8% and 119%.
The like results for `CC(=O)N[C@@H](CS)C(=O)O` were, in that order, 110% and 108%.
In the same order, the values of `CN1Cc2c(N)cccc2C(c2ccccc2)C1` (stereo not given) are 119% and 109%.
For `Cc1ccccc1C(OCCN(C)C)c1ccccc1` (stereo not given), in experiment [1], the activity remaining is 100%. Moreover, the remaining activity in experiment [2] was 117%.
The like results for `Nc1ncnc2c1ncn2[C@@H]1O[C@H](CO)[C@@H](O)[C@H]1O` were, in that order, 113% and 110%.
The like results for `C#CCN(C)Cc1ccccc1` were, in that order, 122% and 80.8%.
In the case of `N[C@@H]1CONC1=O`, the activity remaining in experiment [1] was 102%. In addition, in experiment [2], the remaining activity was 112%.
As for `CCOC(=O)C(C)(C)Oc1ccc(Cl)cc1`, in experiment [1], the activity remaining was 110%. Besides, the remaining activity in experiment [2] is 122%.
The like results for `c1ccc2c(c1)CCCC2C1=NCCN1` (stereo not given) were, in that order, 110% and 102%.
The like results for `O=C(O)c1cccnc1C(=O)O` were, in that order, 89.1% and 116%.
The like results for `OCCN1CCN(CCCN2c3ccccc3Sc3ccc(Cl)cc32)CC1` were, in that order, 121% and 112%.
Consider `CN(C)CCCN1c2ccccc2Sc2ccccc21`, for which, in experiment [1], the activity remaining was 109%. For the same molecule, the remaining activity in experiment [2] is 95%.
As for `Cc1ccc(C(=O)Nc2ccc(S(=O)(=O)O)c3cc(S(=O)(=O)O)cc(S(=O)(=O)O)c23)cc1NC(=O)c1cccc(NC(=O)Nc2cccc(C(=O)Nc3cc(C(=O)Nc4ccc(S(=O)(=O)O)c5cc(S(=O)(=O)O)cc(S(=O)(=O)O)c45)ccc3C)c2)c1`, the activity remaining in experiment [1] was 69% (active). Further, the remaining activity in experiment [2] is 34.4% (active).
The like results for `NC(N)=NC(N)=Nc1ccccc1` were, in that order, 123% and 101%.
In the same order, the values of `CCC1(C)CC(=O)NC1=O` (stereo not given) are 123% and 85.2%.
In the same order, the values of `CC(=O)Nc1nnc(S(N)(=O)=O)s1` are 103% and 113%.
For `CC1=NS(=O)(=O)c2cc(Cl)ccc2N1`, the activity remaining in experiment [1] was 107%. The remaining activity in experiment [2] is 105%.
The like results for `Cc1cc(C(C)(C)C)cc(C)c1CC1=NCCN1` were, in that order, 126% and 115%.
As to `NCCS(=O)(=O)O`, in experiment [1], the activity remaining is 123%. Besides, the remaining activity in experiment [2] is 97.8%.
On to `NC(N)=NC(=O)c1nc(Cl)c(N)nc1N`, for which, in experiment [1], the activity remaining was 118%. Also, the remaining activity in experiment [2] is 105%.
For `COc1cc(Cc2cnc(N)nc2N)cc(OC)c1OC`, the activity remaining in experiment [1] is 93.2%. Also, in experiment [2], the remaining activity was 76.5%.
The like results for `CCn1cc(C(=O)O)c(=O)c2cc3c(cc21)OCO3` were, in that order, 109% and 95.5%.
The like results for `Cc1cn[nH]c1` were, in that order, 102% and 121%.
On to `NC(N)=NCCCCN=C(N)N`, for which the activity remaining in experiment [1] was 119%. In experiment [2], the remaining activity was 90.7%.
The like results for `C[C@H]1c2cccc(O)c2C(O)=C2C(=O)[C@]3(O)C(O)=C(C(N)=O)C(=O)[C@@H](N(C)C)[C@@H]3[C@@H](O)[C@@H]21` were, in that order, 93.8% and 104%.
The like results for `NC1(C(=O)O)CC1` were, in that order, 94.3% and 88.1%.
In the same order, the values of `CN(C)CCOC(C)(c1ccccc1)c1ccccn1` (stereo not given) are 104% and 101%.
`CCN(CC)CCOC(=O)C1(C2CCCCC2)CCCCC1`: in experiment [1], the activity remaining was 125%. Further, in experiment [2], the remaining activity was 92.7%.
The like results for `CN1C2CCC1CC(OC(c1ccccc1)c1ccccc1)C2` (stereo not given) were, in that order, 101% and 113%.
As to `O=C(O)c1cc2cc(F)ccc2[nH]1`, the activity remaining in experiment [1] is 106%. For the same molecule, in experiment [2], the remaining activity is 86.3%.
In the same order, the values of `CC/C(=C(\c1ccccc1)c1ccc(OCCN(C)C)cc1)c1ccccc1` are 118% and 107%.
The like results for `O=C(CCCN1CCC(O)(c2ccc(Cl)cc2)CC1)c1ccc(F)cc1` were, in that order, 117% and 100%.
In the same order, the values of `Fc1ccc([C@@H]2CCNC[C@H]2COc2ccc3c(c2)OCO3)cc1` are 108% and 121%.
On to `CN(C)CCOC(=O)COc1ccc(Cl)cc1`, for which the activity remaining in experiment [1] is 124%. In addition, in experiment [2], the remaining activity was 112%.
The like results for `C=Cc1c(C)c2cc3[nH]c(cc4nc(cc5nc(cc1[nH]2)C(C)=C5CCC(=O)O)C(CCC(=O)O)=C4C)c(C)c3C=C` were, in that order, 97.5% and 107%.
The like results for `CC1COc2c(N3CCN(C)CC3)c(F)cc3c(=O)c(C(=O)O)cn1c23` (stereo not given) were, in that order, 92.3% and 118%.
Consider `CC(C)NCC(O)COc1cccc2[nH]ccc12` (stereo not given), for which the activity remaining in experiment [1] is 103%. In addition, in experiment [2], the remaining activity is 116%.
In the same order, the values of `O=c1cc(-c2ccc(O)cc2)oc2cc(O)cc(O)c12` are 113% and 107%.
For the molecule `CCCCC1C(=O)N(c2ccccc2)N(c2ccccc2)C1=O`, the activity remaining in experiment [1] is 117%. Besides, the remaining activity in experiment [2] was 102%.
With `CC1(C)NC(=O)N(c2ccc([N+](=O)[O-])c(C(F)(F)F)c2)C1=O`, the activity remaining in experiment [1] is 124%. Moreover, in experiment [2], the remaining activity is 98.2%.
For the molecule `CCCOc1ccccc1-c1nc2n[nH]nc2c(=O)[nH]1`, the activity remaining in experiment [1] is 97.7%. For the same molecule, the remaining activity in experiment [2] was 125%.
With `Cc1ccccc1N1C(=O)c2cc(S(N)(=O)=O)c(Cl)cc2NC1C` (stereo not given), the activity remaining in experiment [1] was 95.7%. Moreover, in experiment [2], the remaining activity was 122% and 125%.
As to `CCn1cc(C(=O)O)c(=O)c2cc(F)c(N3CCNC(C)C3)c(F)c21` (stereo not given), in experiment [1], the activity remaining was 104%. The remaining activity in experiment [2] was 118%.
As for `CSc1ccc2c(c1)C(N1CCN(C)CC1)Cc1ccccc1S2` (stereo not given), the activity remaining in experiment [1] is 103%. Further, the remaining activity in experiment [2] is 114%.
The like results for `Cc1cc(N)c2ccccc2[n+]1CCCCCCCCCC[n+]1c(C)cc(N)c2ccccc21` were, in that order, 82.6% and 105%.
As for `CCN(CC)CCOCCOC(=O)C1(c2ccccc2)CCCC1`, the activity remaining in experiment [1] is 93.9%. For the same molecule, the remaining activity in experiment [2] is 113%.
